Laboratory results from PubChem BioAssay (EPA / NIEHS).
The source made the active and inactive calls. How the source made its calls: active means hit-call score of the fitted dose curve at least 0.9, where 1 is the maximum; inactive means score below 0.9.

Assays:
Details in all cases: mRNA level, 48 h; actives raise or lower the signal
[1] = read-out: ATP-citrate lyase (ACLY), ACLY (gene 47); experiment: LTEA_HepaRG_ACLY: Life Technologies and Expression Analysis (LTEA) Assay for ATP-citrate lyase (ACLY) using HepaRG (AID 2283466)
Summary of the method: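 Differentiated human HepaRG cells in serum-free induction medium exposed 48 h, in duplicate, to eight half-log concentrations from 100 uM top in 0.5% DMSO; ACLY mRNA measured by qRT-PCR, normalized to ACTB, GAPDH, POLR2A, fitted bidirectionally versus DMSO.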

[2] = read-out: Peroxisomal acyl-coenzyme A oxidase 1 (ACOX1) gene, ACOX1 (gene 51); experiment: LTEA_HepaRG_ACOX1: Life Technologies and Expression Analysis (LTEA) Assay for Peroxisomal acyl-coenzyme A oxidase 1 (ACOX1) gene using HepaRG (AID 2283467)
Summary of the method: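 Differentiated human HepaRG cells were exposed in duplicate for 48 h in serum-free induction medium to eight half-log concentrations up to 100 uM in 0.5% DMSO. ACOX1 mRNA was then quantified by TaqMan qRT-PCR, normalized to ACTB, GAPDH and POLR2A.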

[3] = read-out: Alkaline Phosphatase, Placental (ALPP) gene, ALPP (gene 250); experiment: LTEA_HepaRG_ALPP: Life Technologies and Expression Analysis (LTEA) Assay for Alkaline Phosphatase, Placental (ALPP) gene using HepaRG (AID 2283468)
Summary of the method: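 Differentiated human HepaRG cells were plated and cultured 48 h, then exposed in duplicate for 48 h in serum-free induction medium to eight half-log concentrations from 100 uM in 0.5% DMSO. ALPP mRNA was measured by TaqMan qRT-PCR, normalized to ACTB, GAPDH, POLR2A.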

[4] = read-out: Bcl-2 (BAD) gene, BAD (gene 572); experiment: LTEA_HepaRG_BAD: Life Technologies and Expression Analysis (LTEA) Assay for Bcl-2 (BAD) gene using HepaRG (AID 2283469)
Summary of the method: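 Differentiated human HepaRG cells in serum-free induction medium were exposed in duplicate for 48 h to eight concentrations (top 100 uM, half-log steps, 0.5% DMSO). BAD mRNA was quantified by qRT-PCR normalised to ACTB, GAPDH and POLR2A, with bidirectional fitting versus DMSO.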

[5] = read-out: Bcl-2 (BAX) gene, BAX (gene 581); experiment: LTEA_HepaRG_BAX: Life Technologies and Expression Analysis (LTEA) Assay for Bcl-2 (BAX) gene using HepaRG (AID 2283470)
Summary of the method: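 Concentration-response endpoint fitted in both directions relative to 0.5% DMSO vehicle. Human HepaRG cultures receive test chemicals for 48 h at up to 100 uM; BAX mRNA is quantified by qRT-PCR against housekeeping genes.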

[6] = read-out: adenosine kinase (ADK) gene, ADK (gene 132); experiment: LTEA_HepaRG_ADK: Life Technologies and Expression Analysis (LTEA) Assay for adenosine kinase (ADK) gene using HepaRG (AID 2283471)
Summary of the method: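 HepaRG (human liver), 48 h chemical exposure, 8-pt half-log series, top 100 uM, 0.5% DMSO vehicle. Readout: ADK mRNA by qRT-PCR vs housekeeping genes; bidirectional curve fit relative to DMSO baseline.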

[7] = read-out: Alpha-fetoprotein (AFP) gene, AFP (gene 174); experiment: LTEA_HepaRG_AFP: Life Technologies and Expression Analysis (LTEA) Assay for Alpha-fetoprotein (AFP) gene using HepaRG (AID 2283472)
Summary of the method: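 After a 48 h plating period, cells are moved to serum-free induction medium and dosed in duplicate (100 uM maximum, half-log dilutions, 0.5% DMSO) for another 48 h. Total RNA goes to TaqMan qRT-PCR; AFP signal is housekeeping-normalized.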

BCL2L11 (gene 10018) = experiment: LTEA_HepaRG_BCL2L11: Life Technologies and Expression Analysis (LTEA) Assay for Bcl-2 (BCL2L11) gene using HepaRG (AID 2283473)
Summary of the method: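 Differentiated human HepaRG cells in serum-free induction medium were exposed in duplicate for 48 h to eight concentrations (top 100 uM, half-log steps, 0.5% DMSO). BCL2L11 mRNA was quantified by TaqMan qRT-PCR, normalized to ACTB/GAPDH/POLR2A, bidirectional fit versus DMSO.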

[8] = read-out: Apolipoprotein A-V (APOA5) gene, APOA5 (gene 116519); experiment: LTEA_HepaRG_APOA5: Life Technologies and Expression Analysis (LTEA) Assay for Apolipoprotein A-V (APOA5) gene using HepaRG (AID 2283474)
Summary of the method: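 Differentiated human HepaRG cells were exposed in duplicate for 48 h to eight half-log concentrations from 100 uM in 0.5% DMSO. APOA5 mRNA was quantified by TaqMan qRT-PCR, normalized to ACTB, GAPDH and POLR2A, and fitted bidirectionally against DMSO.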

Measured: AC50

COP(=S)(OC)SCN1C(=O)c2ccccc2C1=O
inactive: all assays above

C=CCc1ccc2c(c1)OCO2
not listed: BCL2L11 (gene 10018) | [8]
inactive: all other assays above

OCCCBr
not listed: BCL2L11 (gene 10018) | [8]
inactive: all other assays above

C[C@]12C=CC3=C4CCC(=O)C=C4CC[C@H]3[C@@H]1CC[C@@H]2O
active: [3] 24.4 µM | [6] 68.2 µM | [7] 50 µM
inactive: all other assays above

c1ccc2c(c1)oc1ccccc12
inactive: all assays above

CCC12COCN1COC2
inactive: all assays above

CC(C)(OOC(C)(C)c1ccccc1)c1ccccc1
not listed: BCL2L11 (gene 10018) | [8]
inactive: all other assays above

CN(C)C(=O)Nc1ccc(Cl)cc1
not listed: [8]
inactive: all other assays above

[Cl-].[Cl-].[Hg+2]
not listed: BCL2L11 (gene 10018) | [8]
inactive: all other assays above

Nc1ccc(Cl)cc1N
inactive: [1] | [3] | [4] | [6]
active: [2] 27 µM | [5] 13.2 µM | [7] 22.5 µM | BCL2L11 (gene 10018) 18.9 µM | [8] 16.2 µM

COc1cc(C=O)cc2c1[C@H](COC(N)=O)[C@]1(OC(C)=O)ON2C[C@H]2[C@@H]1N2C(C)=O
inactive: [1] | [3] | [5]
active: [2] 94.2 µM | [4] 89.3 µM | [6] 24.6 µM | [7] 0.95 µM | BCL2L11 (gene 10018) 1.29 µM

CC(C)(C)C(O)(CCc1ccc(Cl)cc1)Cn1cncn1 (configuration not stated)
active: [1] 6.24 µM | [3] 80.3 µM | [7] 62.2 µM
not listed: [8]
inactive: all other assays above

CC(C)COC(=O)c1ccccc1C(=O)OCC(C)C
not listed: [8]
inactive: all other assays above

CCCSC(=O)N(CCC)CCC
not listed: BCL2L11 (gene 10018) | [8]
inactive: all other assays above

Cn1cc(-c2ccccc2)c(=O)c(-c2cccc(C(F)(F)F)c2)c1
active: [3] 50 µM
not listed: [8]
inactive: all other assays above

ClCCOCCCl
not listed: BCL2L11 (gene 10018) | [8]
inactive: all other assays above

CN(C)c1ccccc1
not listed: [8]
inactive: all other assays above

ClC1=C(Cl)C2(Cl)C3C(Cl)C=CC3C1(Cl)C2(Cl)Cl (configuration not stated)
active: [7] 22.7 µM
not listed: [8]
inactive: all other assays above

O=C1CCCO1
active: [6] 50 µM
inactive: all other assays above

CCCCCCCCCCCCCN1CC(C)OC(C)C1 (configuration not stated)
not listed: BCL2L11 (gene 10018) | [8]
inactive: all other assays above

O=C(O)C1C2CCC(O2)C1C(=O)O (configuration not stated)
active: [3] 20.1 µM | [7] 75.3 µM | [8] 67.8 µM
inactive: all other assays above

CCCCCCCCn1sccc1=O
active: [2] 83.8 µM | [7] 79.5 µM | [8] 82.9 µM
inactive: all other assays above
